Consider 33 molecules from PubChem BioAssay (NCATS).

Inconclusive results are not listed. Entries that show only a call come without a potency. Active and inactive are the calls of the source. The call rests on the fitted dose curve; in most records, active means well fitted inhibition curve with a large enough effect; inconclusive means small, poorly fitted or top-dose-only effect; inactive means no such curve, though single readings can be large or run the other way.
Potency means the concentration at half of the fitted maximal effect.

This experiment can be described thus: qHTS for Inhibitors of ATXN expression: Validation (AID 588378). Further: nearly all actives have a fitted effect of over 75% in size. Particulars: cell-based ATXN2 expression reporter assay, luminescence; series mostly up to 57.1 µM. The text has this: Spinocerebellar ataxia type 2 (SCA2) is a multisystem neurodegenerative disease caused by a dominantly-acting mutation leading to expansion of a polyQ domain in the ataxin-2 protein (ATXN2). SCA2 patients develop progressive ataxia and later lose function in other neuronal systems. Prominent parkinsonian signs develop in some patients. Similar to many neurodegenerative disorders, no symptomatic or disease-modifying treatments are known.
The primary objective of project is to identify compounds inhibiting ATXN2 expression and to test them for efficacy in SCA2 mouse models. To this end, in a collaboration between Dr. Daniel Scoles and scientists at NCGC, a cell-based assay adapted to high-throughput screening has been developed to screen the NIH Molecular Libraries Small Molecule Repository (MLSMR).
NIH Chemical Genomics Center [NCGC]
NIH Molecular Libraries Probe Centers Network [MLPCN]
Assay Submitter (PI): Stefan Pulst and Daniel Scoles, University of Utah
4 ul of HEK293-ATXN2-FFLuc cell suspension (TBD cells/microL in phenol-red free DMEM) are dispensed into Greiner white solid bottom 1536-well assay plates, yielding a final well density of TBD cells/well. Plates are incubated for 2 hrs at 37 degrees C in 5% humidified CO2 to allow cell attachment. Compounds are then transferred via Kalypsys pin tool equipped with 1536-pin array (10nl slotted pins, V&P Scientific, San Diego, CA). In addition, duplicate serial dilutions of the control compounds ChemBridge 5553825, a previously identified ATXN2 expression inhibitor, and a known luciferase inhibitor, are pin-transferred. After incubation at 37 degrees C in 5% humidified CO2 for 24 hrs, CellTiter-Fluor reagent (1 ul) (Promega, Madison, WI) is then added and plates are incubated for 30 minutes, before being transferred to a ViewLux high-throughput CCD imager (PerkinElmer), wherein single end-point fluorescence measurements are acquired using the 405 nm excitation/525 nm emission filter set to assess cell viability. Next, Bright-Glo luciferase substrate detection reagent (3 ul) (Promega, Madison, WI) is added to each well and incubated for an additional 5 minutes. Luminescence is then measured on the ViewLux imager equipped with a clear emission filter using a 2 sec exposure.
On the technique in general: qHTS replaces the single test concentration by a dilution series.
In the case of `NC(N)=Nc1nc(CSCC/C(N)=N/S(N)(=O)=O)cs1`, the Potency result is “inactive”.

Take `O=c1cc(-c2ccc(O)cc2)oc2cc(O)cc(O)c12`: the Potency entry was “inactive”.

Take `CCCCC1C(=O)N(c2ccccc2)N(c2ccccc2)C1=O`: the Potency result is “inactive”.

With `O=C1NC(=O)C(c2ccccc2)(c2ccccc2)N1`, the Potency result is “inactive”.

For `CC(C)NCC(O)COc1cccc2[nH]ccc12` (stereo not drawn), the Potency entry is “inactive”.

`CC(C)OC(=O)C(C)(C)Oc1ccc(C(=O)c2ccc(Cl)cc2)cc1`: the Potency entry is “inactive”.

Consider `C[N+](C)(C)CCCCCC[N+](C)(C)C`, for which the Potency entry is “inactive”.

As to `CC(=O)c1ccc(S(=O)(=O)NC(=O)NC2CCCCC2)cc1`, the Potency entry was “inactive”.

Turning to `O=C1NCC2(CCN(CCc3ccccc3)CC2)O1`, the Potency entry was “inactive”.

On to `COc1ccccc1N1CCN(CCCNc2cc(=O)n(C)c(=O)n2C)CC1`, for which the Potency result was “inactive”.

Take `Cc1cccc(C)c1OCC(C)N` (stereo not drawn): the Potency entry is “inactive”.

Turning to `CC(=O)N[C@@H](CS)C(=O)O`, the Potency result was “inactive”.

On to `COc1ccc(Cc2nccc3cc(OC)c(OC)cc23)cc1OC`, for which the Potency entry is “inactive”.

As for `CCCCCN(C)CCC(O)(P(=O)(O)O)P(=O)(O)O`, the Potency entry is “inactive”.

Consider `Clc1ccc(Cn2c(CN3CCCC3)nc3ccccc32)cc1`, for which the Potency result is “inactive”.

Take `CC(=O)O[C@]1(C(C)=O)CC[C@H]2[C@@H]3C=C(Cl)C4=CC(=O)[C@@H]5C[C@@H]5[C@]4(C)[C@H]3CC[C@@]21C`: the Potency entry is “inactive”.

For `O=C(NCCN1CCOCC1)c1ccc(Cl)cc1`, the Potency result was “inactive”.

Regarding `CC1=C(/C=C/C(C)=C/C=C/C(C)=C/C(=O)Nc2ccc(O)cc2)C(C)(C)CCC1`, the Potency was 31.6 µM (active).

With `CC1(C)CCC2=C(O1)c1ccccc1C(=O)C2=O`, the Potency was 22.4 µM (active).

Turning to `C[N+](C)(C)CC(=O)O`, the Potency result is “inactive”.

Turning to `CCN(CC)CCNC(=O)c1ccc(N)cc1`, the Potency result was “inactive”.

For `CCCNC(=O)NS(=O)(=O)c1ccc(Cl)cc1`, the Potency entry was “inactive”.

On to `CC(=O)CCCCn1c(=O)c2c(ncn2C)n(C)c1=O`, for which the Potency result is “inactive”.

Consider `CCN(CC)C(=O)c1ccc(O)c(OC)c1`, for which the Potency entry is “inactive”.

With `O=C(O)CCc1nc(-c2ccccc2)c(-c2ccccc2)o1`, the Potency result was “inactive”.

For the molecule `CC/C(=C(\c1ccccc1)c1ccc(OCCN(C)C)cc1)c1ccccc1`, the Potency was 22.4 µM (active).

As for `NCCS`, the Potency result was “inactive”.

For the molecule `CCN(CC)CCOC(=O)c1ccc(N)cc1`, the Potency result was “inactive”.

Take `CCn1cc(C(=O)O)c(=O)c2ccc(C)nc21`: the Potency entry is “inactive”.

For the molecule `CCN1CCC[C@H]1CNC(=O)c1cc(S(N)(=O)=O)ccc1OC`, the Potency entry was “inactive”.

On to `CN(C)CCC(c1ccccc1)c1ccccn1` (stereo not drawn), for which the Potency result is “inactive”.

In the case of `COc1cccc(-c2cc(=O)c3ccccc3o2)c1N`, the Potency result was “inactive”.

In the case of `O=c1c(-c2ccc(O)cc2)coc2cc(O)ccc12`, the Potency entry is “inactive”.
